The values that follow come from PubChem BioAssay AID1846 (The Scripps Research Institute Molecular Screening Center, 2009).

SMILES strings stand for the structures. Where “and” joins values, the source holds several entries; their conditions need not be identical. Identical values can stand only once. Among all 2,300 compounds or so, about 1,500 (65%) were called active. No stated cut-off is given here; in the data, active means inhibition above about 18%; inactive means the rest. The set was probably picked from earlier hits. These entries were drawn from the full list. A structure can be active in one record and inactive in another.

This assay deals with Heat shock protein HSP 90-alpha (Homo sapiens) (UniProt P07900). In words: HSP90 inhibitors, confirmation, cell lysate, luminescence (AID 1846).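 Further: 0% = vehicle wells and 100% = reference inhibitor wells.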 The settings on record: rabbit reticulocyte lysate, luciferase refolding luminescence, 3 h; at 5.9 µM; stronger effect = higher value.
What is called inhibition is the drop in the measured response relative to a control, in per cent. For the compound `CCOc1ccc(OCc2ccc(C(=O)N(C)c3ccccc3)o2)cc1`, the inhibition is 28.8% (active).
In the case of `COc1ccc(-c2nc(-c3ccccc3)no2)c(OC)c1`, the inhibition is 84.8% (active).
To `O=C(Nc1ccc2c(c1)OCCO2)C1CCCN(c2ncccn2)C1` (stereo not given) belongs 34.1% (active); to `CC(OC(=O)c1ccc2noc(-c3ccccc3)c2c1)C(N)=O` (stereo not given), 2.1% (inactive); to `CCOC(=O)c1nc(C)n(-c2ccc(Cl)cc2Cl)n1`, 0.2% (inactive).
On to `CCS(=O)(=O)c1cc([N+](=O)[O-])c(Sc2ccccc2N)s1`, for which the inhibition was 56% (active).
As for `C/C(=N\NC(=S)NC1CCCCC1)c1ccc(C)o1`, the inhibition was 3.2% (inactive).
As to `COC(=O)C1[C@H]2SC(C)(C)C(C(=O)OC)N2C(=O)N1Cc1nc2ccccc2s1` (stereo not given in full), the inhibition is -5.33% (inactive).
Consider `Cn1c(-c2ccco2)nc2cc3ccccc3cc21`, for which the inhibition was 58.9% (active).
As for `Cc1cccc(C(=O)OC(C)CN2CCN(C)CC2)c1` (stereo not given), the inhibition is 19.1% (active).
Consider `Cc1ccc2nc(-c3ccc(Br)cc3)cn2c1`, for which the inhibition was 82% (active).
As to `CCOc1ccc(-c2nnc(-c3ccco3)o2)cc1`, the inhibition is 60.3% (active).
As for `COc1cccc(/C=C/c2ccc3ccccc3n2)c1OC(C)=O`, the inhibition is 72.3% (active).
In the case of `Cc1nnc(SCC(=O)N2c3ccccc3C(C)(c3ccc(Cl)cc3)CC2(C)C)s1` (stereo not given), the inhibition was 8.97% (inactive).
The result for `Cc1ccsc1C(=O)OCC(=O)c1cc(C)n(CC2CCCO2)c1C` (stereo not given) reads 89.3% (active).
To `O=C(Nc1ccccc1)c1ccc2c(c1)OCCCO2` belongs 49.6% (active); to `COC(=O)c1sc(NC(=O)c2csc3c2CCCC3)nc1C`, 12.5% (inactive).
Take `COc1cccc2c(C)c(C(=O)O)[nH]c12`: the inhibition is 56.9% (active).
To `Cc1nn(CC(=O)Nc2ccc(F)cc2)c(=O)c2ccccc12` belongs -9.73% (inactive); to `COC(=O)c1sc(NC(=O)c2ccc(OC)cc2OC)nc1C`, 67.3% (active); to `Nc1ccc(-c2nnc(-c3ccccc3)o2)cc1`, 4.47% (inactive).
As to `C=CCN1CCN(C(=O)CCCc2ccccc2)CC1`, the inhibition was 52.5% (active).
The result for `Cc1cccc(CCNC(=O)Cn2ncc3c([nH]c4ccc(C)cc43)c2=O)c1` reads 5.53% (inactive); that for `CCCOc1ccc(C(=O)NCCc2ccccc2)cc1`, 49.2% (active).
In the case of `O=C(Nc1cccnc1)c1noc2c1CCCCC2`, the inhibition is 48% (active).
Turning to `COc1ccc(/C=N/Nc2ccccc2C(=O)O)cc1`, the inhibition was 29.5% (active).
`CCOc1ccc(N/C=C/C(=O)c2ccccc2)cc1`: the inhibition is 75.5% (active).
Regarding `Cc1ccc(C(=O)O/N=C(\N)c2ccccn2)cc1Cl`, the inhibition was 29.5% (active).
Take `O=C(Cn1c[n+](CC(=O)c2ccc([N+](=O)[O-])cc2)cn1)c1ccc([N+](=O)[O-])cc1`: the inhibition was 3.57% (inactive) and 48.8% (active).
On to `CCCCCc1ccc(-c2ccc(C(=O)O)cc2)nc1`, for which the inhibition is 72.4% (active).
The result for `Cc1ccc(C(=O)COC(=O)c2cccc(N3C(=O)c4c(C)nc5ccccc5c4C3=O)c2)cc1C` reads 4.83% (inactive); that for `CCCCC(=O)Nc1nc(C)c(-c2csc(Nc3ccc(Cl)cc3)n2)s1`, 7.3% (inactive).
With `Cc1nc2cc(NC(=O)Nc3cccc(F)c3)ccc2n1C`, the inhibition was 40.5% (active).
To `COCc1cc(=O)[nH]c2cc(NC(=O)C(F)(F)F)c(C)cc12` belongs -8.2% (inactive).
With `Cc1ccc2nc(/C(C#N)=C\c3ccc(OC(=O)c4cccs4)cc3)[nH]c2c1`, the inhibition was -11% (inactive).
With `O=C(Nc1ccccc1C(=O)O)c1ccc(N2C(=O)C3CC=CCC3C2=O)cc1` (stereo not given), the inhibition is 25.4% (active).
For the compound `CCc1nc(SCC(=O)Nc2ccccc2OC)n[nH]1`, the inhibition is 1.4% (inactive).
To `c1ccc(-c2noc(-c3cccs3)n2)nc1` belongs 43.7% (active); to `CCCCNC(=O)Nc1c(C)cc(SC#N)cc1C`, 4.17% (inactive).
As for `Cc1cccc(NC(=O)/C=C/c2ccc3c(c2)OCO3)n1`, the inhibition was 40.6% (active).
Consider `c1ccc(-c2ccc3c(c2)NC(C2Nc4cc(-c5ccccc5)ccc4O2)O3)cc1` (stereo not given), for which the inhibition is 8.8% (inactive).
Take `O=C(CN1C(=O)c2ccccc2S1(=O)=O)N1CCc2ccccc21`: the inhibition is 46.1% (active).
`COc1ccc(CNC(=O)/C(C#N)=C/c2cccc(OC)c2OC)cc1`: the inhibition was 18.9% (active).
Consider `Clc1cccc(N=C2NN=C(c3ccc4c(c3)OCCO4)CS2)c1`, for which the inhibition is 41.5% (active).
The result for `CCOC(=O)CNC(=O)c1nn(-c2cccc(OC)c2)c(=O)c2ccccc12` reads -0.53% (inactive); that for `O=c1oc(/C=C/c2ccccc2)nc2ccccc12`, 33% (active); that for `Cc1csc(SCC(=O)Nc2sccc2C#N)n1`, 42.4% (active).
Regarding `O=C1CCC([N+](=O)[O-])C(c2ccccc2Br)N1` (stereo not given), the inhibition is -5.63% (inactive).
In the case of `CSCCC(C(=O)NC1=NCCS1)N1C(=O)c2ccccc2C1=O` (stereo not given), the inhibition was -7.1% (inactive).
As for `CCN(CC)CCn1c(N)c(S(=O)(=O)c2ccccc2)c2nc3ccccc3nc21`, the inhibition was -3.4% (inactive).
`COc1ccc(/C=C/c2noc(-c3ccccc3OC(C)=O)n2)cc1`: the inhibition is 45.2% (active).
On to `O=[N+]([O-])/C=C/c1ccc2c(ccn2Cc2ccccc2)c1`, for which the inhibition is 68.7% (active).
The result for `COc1ccc(-n2nnnc2-c2nc3ccccc3s2)cc1` reads 51.8% (active).
On to `CCCS(=O)(=O)N1CCCC(C(=O)NCCN2CCCCC2C)C1` (stereo not given), for which the inhibition is 1.9% (inactive).
To `COc1ccc(-c2cn3ccc(C)cc3n2)cc1` belongs 83.5% (active); to `Cc1cnc(NC(=O)c2ccccn2)s1`, 39.7% (active).
For the compound `CCN(CCCNC(=O)c1ccc2c(c1)NC(=O)CN2C)c1cccc(C)c1`, the inhibition is 14.4% (inactive).
Take `Cc1ccc(Nc2nc(-c3sc(NC(=O)c4ccccc4)nc3C)cs2)cc1`: the inhibition is 15.7% (inactive).
Consider `Cc1ccc(Nc2nc(-c3ccc(O)cc3O)cs2)nc1`, for which the inhibition was 0.63% (inactive).
Take `COc1ccc(C(=O)/C=C/Nc2ccccn2)cc1`: the inhibition is 96.8% (active).
To `CN(CCO)c1ccc(/C=N/Nc2nncc3ccccc23)cc1` belongs 91.8% (active); to `COc1cc(NS(=O)(=O)c2ccc3ccccc3c2)c2ncccc2c1`, 10.9% (inactive).
For `Cc1sc2nc(CSCC(=O)Nc3c(Cl)cccc3Cl)[nH]c(=O)c2c1C`, the inhibition was -4.2% (inactive).
Consider `COc1cc(C(=O)NN(CCC#N)C2=NS(=O)(=O)c3ccccc32)cc(OC)c1OC`, for which the inhibition was -4.73% (inactive).
The result for `CCCCOCCCNC(=O)c1ccccc1OCC` reads -3.83% (inactive); that for `O=C(Cc1ccccc1)N1CCN(S(=O)(=O)c2ccc([N+](=O)[O-])cc2)CC1`, 53.5% (active); that for `COc1ccc(C(=O)Nc2ccccc2C(=O)N/N=C/c2ccccc2OC)cc1`, 74.7% (active).
Take `CCOC(=O)C1=C(c2ccc(OC)cc2)C(=O)c2ccccc2C1=O`: the inhibition was 95.3% (active).
To `CCc1ccc2oc(-c3ccc(N)cc3)nc2c1` belongs 53.6% (active).
Take `Cc1ccc(-n2c(SCC(=O)Nc3ncc(Cl)cc3Cl)nc3ccccc32)cc1`: the inhibition is 14% (inactive).
`c1c2c(cc3sc(N4CCCCC4)nc13)OCCO2`: the inhibition was 81.9% (active).
To `Clc1ccc2nc(CSc3ccccc3)cn2c1` belongs 57% (active); to `CN(C)c1ccc(-n2cccc2/C=N/n2cnnc2)cc1`, 45.9% (active); to `COc1ccc(Nc2ncnc3ccc(Br)cc23)c(OC)c1`, 54.7% (active).
With `CC(C)c1nc2ccc(C(=O)O)cc2[nH]1`, the inhibition was 55.6% (active).
For the compound `CCOc1ccc(OCc2cccc(C(=O)N(CC)CC)c2)cc1`, the inhibition was 39.7% (active).
The result for `N#C/C=C\Oc1ccc(Cl)cc1N` reads -1.37% (inactive); that for `COc1cc(CNC2CCCCC2)c(Br)cc1OC1CCCC1`, 5.53% (inactive); that for `CCOc1ccc(C2NC(=S)NC3=C2CCc2ccccc23)cc1` (stereo not given), 28.4% (active).
The result for `Cc1ccc(-c2cn3cc(C)ccc3n2)cc1` reads 90.3% (active).
To `CC(C)Nc1ccc(-n2nc3ccccc3[n+]2[O-])cc1` belongs 51.6% (active); to `Oc1c(C=Nc2cccc3nsnc23)ccc2ccccc12`, 6.47% (inactive); to `CCOc1c(Br)cc(/C=C2\C(=O)N(CCC#N)N=C2C)cc1OC`, -11.9% (inactive).
With `COc1ccc(C(=O)Nc2ccccc2C(=O)N/N=C/c2ccc(O)c(OC)c2)cc1`, the inhibition is 98.7% (active).
For the compound `CCc1ccc(Nc2ncc3c(n2)CC(c2ccco2)CC3=O)cc1` (stereo not given), the inhibition is -4.8% (inactive).
To `O=C(CSC(=S)N1CCOCC1)c1ccccc1` belongs 57.6% (active); to `CC(C)(C)OC(=O)c1c(N)n(CCCN2CCCC2=O)c2nc3ccccc3nc12`, -5.73% (inactive); to `Cc1cc(C(=O)COC(=O)C2CC2)c(C)n1-c1ccc(F)cc1`, 87.3% (active).
To `O=C(Nc1nc2ccccc2s1)c1ccc2c(c1)OCO2` belongs 57.7% (active).
`Cc1nc2ccc(C(=O)O)cc2[nH]1`: the inhibition is 46.4% (active).
For `Cc1nc(NC(=O)c2cccc(Cl)c2)sc1-c1csc(Nc2cccc(Cl)c2)n1`, the inhibition is 23.7% (active).
The result for `CC(C)CNC(=O)CC(NCC(C)C)C(=O)O` (stereo not given) reads -4% (inactive); that for `CN(c1ccc2nc3ccccc3c(=O)n2n1)C1CCCCC1`, 90.9% (active); that for `CCOC(=O)N1CCN(Cc2nc3c(c(=O)n(C)c(=O)n3C)n2Cc2ccccc2)CC1`, -3.3% (inactive).
As to `Cc1ccc(C(=O)CSc2ccccc2C(=O)O)cc1`, the inhibition is 42.3% (active).
Take `COc1cc(SC)ccc1C(=O)Nc1nc(C)cs1`: the inhibition is 94% (active).
As for `O=C(O)c1ccc(N=NN2CCOCC2)cc1`, the inhibition was -8.5% (inactive).
To `Clc1ccc(-c2cc(-c3ccccn3)on2)c(Cl)c1` belongs 84.9% (active); to `O=C(OC1CCOC1=O)c1ccc(-c2nc3ccccc3s2)s1` (stereo not given), 60.6% (active); to `COc1ccc(Cl)cc1NC(=O)Cn1nc(-c2ccc(C)cc2)n(C)c1=S`, -3.4% (inactive).
